# Source: PubChem
# CCT modulator: cytosolic chaperonin activity modulation. activity change, % (no concentration beside the values), hits read low. purified chaperonin ATPase assay, HTRF ADP detection, 30 min. 360,000 compounds, 0.3% hits; in the data active = activity change below about -30%; note: % is set by controls: 0 for no effect and ±100 for the full control effect
#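 We incubate TRiC, 40 or 20 nM final, with library compounds at 76 uM and 10 uM ATP for 30 min at 37 °C. ADP formed is detected with Transcreener HTRF reagents after 30 min at room temperature.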
# MmCpn inh: M. maripaludis TRiC chaperonin inhibition | purified Mm-Cpn ATPase, ADP Transcreener TR-FRET | Potency, µM (series often up to 76.9 µM), for inactives: top-dose activity, negative = inhibition, most hits filed as inhibitors | 330,000 compounds, 0.031% hits | AID 504842; note: potency is the fitted concentration of half-maximal effect; % is set by controls: 0 for no effect and ±100 for the full control effect; nearly all actives have a fitted effect of over 80% in size
#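 ATPase read-out: TR-FRET ADP immunoassay (anti-ADP Eu cryptate vs ADP-d2), ex 320 nm, em 590/665 nm; signal drops as ADP forms. Enzyme 25 nM, ATP 10 uM, 30 min at 37°C after 10 min compound preincubation.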
# PINK1 modulator: changes PINK1 expression; PINK1 immunofluorescence, high-content cytometry, 24 h; Potency, µM (doses to about 76.6 µM), without a hit: at the highest dose activation (PINK1 increase), hits mostly activators; 410,000 compounds, 0.2% hits; active = well fitted activation curve with a large enough effect; inconclusive = small, poorly fitted or top-dose-only effect; cell line not stated here; note: potency is the fitted concentration of half-maximal effect; % of control where 0% means no effect; nearly all actives have a fitted effect of over 65% in size
#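 Compound titrations (5 concentrations, 24 h) on a stable cell line; DMSO and CCCP controls. Endpoint: fixed-cell PINK1 immunofluorescence with mitochondrial, cell and nuclear markers, scanned by microplate cytometer.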
# 12-LOX inh: blocks human arachidonate 12S-lipoxygenase | purified 12hLO, xylenol orange hydroperoxide absorbance | Potency, µM (doses to about 108 µM), inactives show at the top dose activity change, negative = inhibition, hits mostly inhibitors | 580,000 compounds, 1.1% hits | AID 1671190; note: potency is the fitted concentration of half-maximal effect; % is set by controls: 0 for no effect and ±100 for the full control effect
# Target sequence (P18054 whole entry, looked up): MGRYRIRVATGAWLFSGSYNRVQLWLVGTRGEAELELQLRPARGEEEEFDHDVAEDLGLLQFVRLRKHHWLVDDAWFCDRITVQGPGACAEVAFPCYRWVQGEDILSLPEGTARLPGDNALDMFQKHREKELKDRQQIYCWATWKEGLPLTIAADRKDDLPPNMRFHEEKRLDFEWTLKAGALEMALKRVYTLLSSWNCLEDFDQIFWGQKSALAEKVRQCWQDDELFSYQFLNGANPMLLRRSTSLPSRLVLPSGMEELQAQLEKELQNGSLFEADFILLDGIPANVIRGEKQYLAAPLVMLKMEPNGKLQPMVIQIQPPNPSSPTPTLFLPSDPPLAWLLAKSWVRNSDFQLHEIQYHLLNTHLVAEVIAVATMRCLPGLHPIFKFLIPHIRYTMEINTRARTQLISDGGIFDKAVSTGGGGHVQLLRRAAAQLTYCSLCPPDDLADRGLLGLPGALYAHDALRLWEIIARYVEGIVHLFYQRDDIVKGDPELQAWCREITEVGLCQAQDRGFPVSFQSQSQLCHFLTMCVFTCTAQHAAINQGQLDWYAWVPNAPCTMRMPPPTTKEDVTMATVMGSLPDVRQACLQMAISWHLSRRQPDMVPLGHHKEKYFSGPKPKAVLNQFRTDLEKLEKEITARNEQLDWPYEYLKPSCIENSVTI
#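 Hydroperoxide product was detected by ferrous iron/xylenol orange as the 573 to 405 nm absorbance ratio. Arachidonic acid at 40 uM (final) was turned over for 30 min at room temperature by 150 nM human 12hLO, pH 7.0 Hepes buffer, after 15 min compound preincubation.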
# p53 reactivator: re-activators of mutant p53 | H1299 p53-A138V BP100-luciferase reporter, luminescence, 24 h | Potency, µM (titrated, usually from 92.2 µM), for inactives: top-dose activity change, positive = activation, usual class: activators | 320,000 compounds, 0.063% hits; note: potency is the fitted concentration of half-maximal effect; % of control where 0% means no effect; nearly all actives have a fitted effect of over 45% in size
#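 H1299 (p53-null), stable ts p53-A138V + BP100-Luc; 1000 cells/well, Opti-MEM/10% FBS; cpd 4 pt, 1:5; 24 h, 37 deg C, 5% CO2; detection reagent 10 min RT; luminescence.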
# ASM inhibitor: inhibitors of human secretory acid sphingomyelinase; P17405; Potency, µM (top dose mostly 57.5 µM), for inactives: at the highest dose activity change, negative = inhibition, usual class: inhibitors; AID 504937; placental ASM, HMU-PC fluorogenic substrate, 60 min; 340,000 compounds, 0.006% hits; note: potency is the fitted concentration of half-maximal effect
#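 Steps: dispense placental human ASM, pin compound, wait 10 min at room temperature, add HMU-PC0 substrate at 9 uM final, incubate 60 min at 37 °C, add stop solution raising pH to 10, read fluorescence.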
# An asterisk follows results filed as active; ? = inconclusive; . = no result shown; ! = a repeat was not active; [ ] = another dose, or the depositor's remark. An excerpt weighted towards active compounds, which were near 1.4% of everything screened. Unless noted, calls come from the whole dose curve; as a rule, active = well fitted curve in the direction sought with a large enough effect; inconclusive = small, poorly fitted or top-dose-only effect, or another doubt; inactive = no such curve, though single readings can be large; an effect the other way counts as inactive or inconclusive.
SMILES,CCT modulator,MmCpn inh,PINK1 modulator,12-LOX inh,p53 reactivator,ASM inhibitor
COc1ccc(C(=O)O)cc1NC(=S)NC(=O)C(c1ccccc1)c1ccccc1,1,2%,-1%,35µM*,2%,-14%
Oc1ccc(Nc2nc(-c3ccc(F)cc3F)cs2)cc1,.,.,.,7.9µM*,.,.
COc1ccc(-c2cc(C(=O)N3CCCC(C(F)(F)F)C3)c3ccccc3n2)cc1 (centres undefined),0,-3%,3%,-26%,5%,56%
CC(=O)N1CCC2(CC1)C/C(=N\NC(=S)Nc1ccc(C)cc1)c1cc(O)ccc1O2,-1,1%,0%,45µM*,-3%,68%
S=c1[nH]c2cc(Br)cnc2[nH]1,-1,0%,-1%,40µM*,2%,7%
COCc1cn(C[C@H]2C[C@@H](NCc3cccnc3)[C@H](O)[C@@H]2O)nn1,.,.,.,22µM*,.,.
Cc1ccc(-c2nnc(SCC(=O)Nc3sc(C)c(C)c3C#N)n2C)cc1,-1,-1%,4%,?,2%,0%
O=[N+]([O-])c1ccccc1-c1ccc(/C=N/O)o1,.,.,.,-28%,.,.
Nn1c(Cc2ccc(Br)cc2)n[nH]c1=S,-1,2%,1%,28µM*,19%,-1%
CCOc1ccccc1/C=C1\Oc2cc(OS(C)(=O)=O)ccc2C1=O,.,.,.,-27%,.,.
CNC(=O)CCN(C)C(=O)Nc1cccc(C#N)c1,.,.,.,-4%,.,.
C/C(=N\Nc1ccc(F)cc1F)c1ccc(Br)s1,-1,0%,12%,32µM*,9%,-12%
O=C(CN1C(=O)NC(c2ccc(Cl)cc2)C2=C1COC2=O)Nc1ccc(F)c(Cl)c1 (centres undefined),.,.,.,7.9µM*,.,.
COc1cc(OC)cc(C(=O)/C=C2\Sc3ccccc3N2C)c1,1,1%,-2%,-6%,2%,31%
Cc1cc(C)cc(C(=O)NC2CCCc3ccccc32)c1 (centres undefined),.,.,.,12%,.,.
COc1ccc(N2CCN(C(c3cc(OC)ccc3OC)c3nnnn3Cc3ccco3)CC2)cc1 (centres undefined),1,-1%,-1%,22µM*,-8%,-9%
CN(Cc1ccccc1F)C(=O)CN1CCN(c2oc(-c3ccco3)nc2C#N)CC1,.,.,.,-1%,.,.
Cc1[nH]n(C(N)=S)c(=O)c1N=Nc1ccc([N+](=O)[O-])cc1Cl,2,-1%,1%,10µM*,4%,3%
NC(=O)CSc1nnc(-c2cccc(S(=O)(=O)N3CCCCC3)c2)o1,-57*,-2%,0%,58%,1%,-1%
CCc1nc(NCC2CCCO2)c(C#N)c2c1CCCC2 (centres undefined),.,.,.,-38%,.,.
Cc1oc(-c2ccccc2)nc1C(=O)OCC(=O)NC(=O)NC1CCCC1,.,.,.,7%,.,.
CC/C(=N\NC(C)=O)c1ccc(OC(F)F)cc1,.,1%,.,.,3%,.
CCCn1nc(C(=O)N2CCN(C(=O)C(C)C)CC2)c2ccccc2c1=O,.,.,.,28%,.,.
COc1ccc(Nc2sc(C(=O)c3ccc(Cl)cc3)c(N)c2C(=O)Nc2ccccc2OC)cc1,0,0%,16µM*,?,3%,-12%
CC(=O)c1c(N2CCOCC2)[nH]c(-c2ccccc2)nc1=S,0,1%,2%,?,?,4%
SMILES,CCT modulator,MmCpn inh,PINK1 modulator,12-LOX inh,p53 reactivator,ASM inhibitor
COc1ccc(C(C)=O)cc1CO/N=C/c1ccc(OC(F)F)cc1,.,.,.,-22%,.,.
Cc1c(Cl)cccc1NC(=O)CSc1sc2c(O)cc(=O)[nH]c2c1C#N,0,-16%,0%,?,1%,-2%
Cc1cc(O)c(N)c(C)c1Cl,-2,-6%,0%,16µM*,-1%,-4%
CC(=O)c1cccc(OC(=O)c2ccc3c(c2)CCCC3)c1,.,.,.,1%,.,.
S=C(NCCC(c1ccccc1)c1ccccc1)Nc1cccc(Cl)c1,-1,-1%,?,22µM*,-7%,-3%
CC1=C(C#N)C(=O)NC(=O)/C1=C\c1ccc(-c2ccc(C)cc2[N+](=O)[O-])o1,-3,5%,1%,11µM*,1%,2%
O=S(=O)(NC[C@H]1O[C@@H](CO)[C@@H](O)[C@H]1N1CCN(c2ccccn2)CC1)c1ccc(Cl)cc1,.,.,.,18µM*,.,.
Cc1cc(N2CCN(C(C(=O)O)c3c[nH]c4cc(Cl)ccc34)CC2)nc2ccccc12 (centres undefined),.,.,.,18µM*,.,.
COc1ccc(CN2CCCC3(Cc4ccccc4CNC3=O)C2)cc1 (centres undefined),.,.,.,8%[6.33 µM],.,.
O=S(=O)(N[C@@H]1C[C@H](Cn2cc(-c3cccnc3)nn2)[C@@H](O)[C@H]1O)c1ccccc1,.,.,.,20µM*,.,.
CCN(Cc1ccccc1)C1=CC(=O)OC12CCCCC2,.,.,.,3%,.,.
COc1cc(NC(=O)c2nccnc2C(=O)O)cc(OC)c1,-3,?,0%,4.5µM*,0%,1%
COc1cc(CN(C)C(=O)c2cc3ccccc3oc2=O)ccc1OC(F)F,.,.,.,13%,.,.
COc1nsnc1NS(=O)(=O)c1ccc(NC(=S)NC(=O)c2ccncc2)cc1,0,-2%,1%,?,1%,-9%
Cn1c(COc2cccc3cccnc23)nnc1SCC(=O)O,0,-2%,1%,7.9µM*!,3%,-3%
CCn1c(/C=C/c2c(C)n(CC)c3ccccc23)nc2ccccc2c1=O,-1,0%,18µM*,-14%,2%,4%
CC(C)(C)c1cc(CN(CCO)CCO)cc(C(C)(C)C)c1O,-7,-2%,-2%[38.3 µM],16µM*,?,0%
COc1ccccc1/C=C/C1=NC(=C\C=C/c2ccccc2)/C(=O)O1,-1,-1%,1%,45µM*,0%,18%
Clc1ccccc1CN(Cc1ccco1)Cc1nnnn1C1CCCC1,-70*,-5%,0%,-10%,15%,-2%
CCCCn1nc(C(=O)N2CCCC(c3nc4ccccc4s3)C2)c2ccccc2c1=O (centres undefined),.,.,.,13%,.,.
Cc1cccc(C)c1-n1nnnc1C1(Nc2ccccc2)CCCC1,.,.,.,-51%,.,.
O=C(c1ccccc1)[C@@H]1[C@@H](C(=O)c2ccco2)[C@@]2(C(=O)Nc3ccccc32)[C@H]2c3ccccc3C=CN12,.,.,.,14µM*,.,.
Cc1cc(SCC(=O)c2ccc(Cl)cc2)nc(=O)[nH]1,-2,?,1%,20µM*,.,13%
